BJeLR viability = BJeLR cell viability loss; BJeLR (HRASV12) viability, CellTiter-Glo ATP luminescence, 48 h; inhibition, % (test concentration not listed); 0.17% of 300,000 active; AID 1554; in the data active means inhibition above about 50%
PrP UTR inh = suppresses PrP 5' UTR mRNA reporter expression; cell-based PrP 5' UTR mRNA reporter, plate reader; inhibition, % (no concentration beside the values); 0.35% of 340,000 active; AID 488862; in the data active means inhibition above about 52%; further: 0 = median of the neutral control wells
Yp Topo-I inh = inhibitors of Yersinia pestis topoisomerase I; Y. pestis Topo-I cleavage product accumulation, plate reader; activity, % at 10 µM; 0.064% of 360,000 active; AID 504884; in the data active means activity above about 50%, passing the limit was not always enough
RN4220 kill = S. aureus RN4220 growth inhibition; OD600, 16 h; inhibition, % (no concentration beside the values); 0.33% of 330,000 active; AID 1259311; in the data active means inhibition above about 85%;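 further: plate controls were untreated cells for no effect and reference antibiotic for full effect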
Sa ugtP lethal = growth inhibition of S. aureus ugtP deletion strain. growth inhibition, % (concentration not given with the values). 0.54% of 330,000 active. S. aureus RN4220 ugtP deletion, OD600 growth, 16 h; in the data active means growth inhibition above about 68%;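 further: plate controls were untreated wells for no effect and antibiotic for full effect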
PfHsp40 rescue = restores yeast growth despite PfHsp40 toxicity | S. cerevisiae expressing PfHsp40, growth rescue, ATP luminescence | growth rescue, % at 12.5 µM | 0.68% of 340,000 active | AID 504582; in the data active means growth rescue above about 28%, passing the limit was not always enough;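 further: yeast W303a lacking pdr1 and pdr3 grown in galactose medium; growth measured after three days at 30 °C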
Active calls of the source: *; x = no result shown. Only some compounds are listed: those with a hit (about 1.4% of all), similar ones and a draw of the others.

SMILES | BJeLR viability | PrP UTR inh | Yp Topo-I inh | RN4220 kill | Sa ugtP lethal | PfHsp40 rescue
O=C(NNc1nc2cc3c(cc2s1)OCO3)c1cccc(F)c1 | 6 | -22 | -5 | 6 | -5 | 40*
Cc1ccc(CSc2nc3c(c(SCC(=O)O)n2)CCCC3)cc1 | -1 | 4 | 7 | 13 | 16 | 3
CC=CC(=O)Nc1cccc(C2=NOC3(C2)CC(C(N)=O)N(C(=O)C=CCC)C3)c1 (stereo not drawn) | x | x | x | 2 | -1 | x
Cc1cc(C)cc(NC(=O)CSc2nc3[nH]c(=O)cc(O)c3s2)c1 | -6 | -31 | -5 | 6 | 14 | 38*
CCCCCc1cc(OC)cc2c1C(=O)OC(C)(C)O2 | x | 3 | 6 | 3 | 6 | 72*
CCOc1ccc2nc(SCC(=O)N3CCCc4ccccc43)sc2c1 | 6 | -10 | 47 | 5 | 85* | 5
CCN1/C(=C/c2ccc3ccccc3[n+]2CC)C=Cc2ccccc21 | 62* | 28 | -14 | x | x | 166*
N#CC(C#N)=C(Nc1ccc(F)cc1)SCc1cccc(F)c1 | 31 | -4 | 0 | 99* | 98* | -3
CC[C@H](C)[C@@H]1NC(=O)[C@H]([C@@H](C)CC)NC(=O)[C@@H](CC(C)C)NC(=O)[C@H](Cc2ccccc2)NC(=O)[C@H](Cc2ccccc2)NC(=O)[C@@H]2CCCN2C(=O)[C@@H]2CCCN2C(=O)[C@H](C(C)C)NC(=O)[C@H](CC(C)C)NC1=O | x | -26 | 6 | x | x | 0
CCN(CC)C(=O)c1ccc(/C=C/c2c[nH]c3ccccc23)[n+](C)c1 | -12 | -19 | -2 | 5 | 2 | 0
Cc1cc(=O)oc2cc(O)cc(O)c12 | x | -3 | 0 | x | x | 6
COC(=O)C1=C(C(=O)OC)C2Nc3ccccc3[C@@]23CC(C(=O)OC)N(C(=O)c2ccco2)C3=N1 (stereo partly drawn) | x | x | x | 4 | 5 | x
OC(c1ccccc1)(c1ccccc1)c1ccncc1 | 6 | -26 | 0 | -3 | -9 | -1
O=C(N[C@@H](Cc1ccccc1)C(=O)CCl)OCc1ccccc1 | x | -3 | 10 | x | x | 320*
O=C(O)c1ccc(C=NNc2cccc(C(F)(F)F)c2)cc1 | x | x | x | 4 | -6 | x
O=C(CNC(=O)c1ccccc1)NCCCSc1ccccc1 | x | -12 | 10 | -1 | 7 | 0
CCCCCCCCCOC(=O)C1N2C(=O)C(NC(=O)COc3ccccc3)C2SC1(C)C (stereo not drawn) | x | x | x | 0 | 23 | x
O/N=C/c1ccccc1OCc1ccc(Cl)cc1 | 1 | -28 | 14 | x | x | 237*
CC[C@@]12C(=O)N(c3ccccc3)C(=O)N1C(c1ccc(OC)cc1)C1C(=O)N(C(C)(C)C)C(=O)C12 (stereo partly drawn) | x | x | x | 2 | 1 | x
COc1ccc(CCNC(=O)CCCCC(=O)NCCc2ccc(OC)cc2)cc1 | -5 | -19 | -3 | 4 | 1 | 3
CCN(CC)c1ccc(/C=N/NC(=O)c2ccco2)c(O)c1 | 58* | -43 | -12 | x | x | -1
CCCCCn1c(=O)c(C(=O)Nc2nc3ccccc3[nH]2)c(O)c2ccccc21 | -17 | -9 | -4 | 83 | 101* | 2
O=C(O)C1=CC(c2ccc(C(F)(F)F)cc2)CC(OCCCCO)O1 (stereo not drawn) | x | x | x | 6 | 5 | x
CCOC(=O)C1=C(CC)Nc2ccccc2N=C1NC(=O)Nc1ccc(Cl)c(Cl)c1 | 12 | -21 | -10 | 101* | 100* | 3
O=Nc1c(O)c2ccccc2c2ccccc12 | 2 | -65 | 6 | 100* | 99* | 24
SMILES | BJeLR viability | PrP UTR inh | Yp Topo-I inh | RN4220 kill | Sa ugtP lethal | PfHsp40 rescue
CCOC(=O)/C(=N/Nc1ccc(Br)cc1)N1CC(C)OC(C)C1 (stereo not drawn) | x | -16 | 10 | 4 | 10 | 36*
CCOC(=O)CC1c2ccc(C(F)(F)F)cc2S(=O)(=O)N1C(C)(C)C (stereo not drawn) | x | x | x | 1 | -2 | x
Cc1ccc(NC(=O)C2CCCC2)c(Br)c1 | 3 | -20 | 3 | 3 | 9 | 9
Cc1ccc(S(=O)(=O)N2C(c3ccc(Cl)c(Cl)c3)CC=C(C(=O)O)C2c2ccccc2)cc1 (stereo not drawn) | x | x | x | 28 | 90* | x
CC1=CC(C)(C)N(S(=O)(=O)c2ccc(C)cc2)c2cc(C)ccc21 | 55* | -45 | 30 | -1 | 58 | 22
CCCCCc1ccc(OCCC[n+]2ccccc2)c(CCCCC)c1 | 20 | -12 | -18 | 99* | 100* | 6
COC(=O)CCC(=O)NC(=S)Nc1ccc(S(=O)(=O)Nc2cc(C)on2)cc1 | -3 | -37 | 11 | 5 | 13 | -1
O=S(=O)(c1ccc(Cl)cc1)N1CCC2(CC1)OCCN2S(=O)(=O)c1cccs1 | 11 | -12 | 12 | 4 | 10 | 55*
COC(=O)C(C)C1C[C@]1(C)C(NC(=O)OCc1ccccc1)c1ccccc1 (stereo partly drawn) | x | x | x | 5 | 8 | x
O=C(NNC(=S)NC(=O)c1ccco1)c1ccc(F)cc1 | 0 | -11 | -3 | x | x | 7
CN1CCC(Oc2ccc(Sc3ccccc3)cc2)CC1 | 4 | -38 | -1 | -1 | 94* | 0
O=c1cc(-c2c(O)c3ccccc3n(Cc3ccccc3)c2=O)[nH][nH]1 | -10 | -17 | 6 | -1 | 4 | 155*
O=[N+]([O-])c1cc(C(F)(F)F)ccc1NCCc1c[nH]c2ccccc12 | 26 | -12 | -8 | 8 | 21 | 3
O=C(NCc1ccccc1)C1=CC(c2coc3ccccc3c2=O)CC(OCCCCO)O1 (stereo not drawn) | x | x | x | 4 | 2 | x
CCn1cnc2cc(NCc3ccc(OC)cc3)ccc21 | -11 | -20 | 3 | -1 | 5 | 1
COc1ccc(/C=C/C(=O)Nc2ccc(OC)nc2)cc1 | -5 | -19 | -12 | 3 | 14 | 3
C[C@]12CCC3c4ccc(O)cc4CCC3C1CC(O)C2O (stereo partly drawn) | x | x | x | 6 | -4 | x
Cn1c(=O)c(-c2cc(=O)[nH][nH]2)c(O)c2ccccc21 | 6 | -20 | 11 | 4 | 6 | 47*
O=C(NCc1ccccc1)[C@]1(C(F)(F)F)CC(CCc2ccccc2)CCCO1 (stereo partly drawn) | x | x | x | 1 | 3 | x
CCCCCCN1N=C(C)C(C(=O)c2ccc(Cl)cc2)C1=O (stereo not drawn) | 1 | -10 | -2 | 16 | 4 | 519*
CNC(=O)c1c2c(nc3ccc(Br)cc13)CCCC2 | -4 | -3 | 15 | 2 | 83* | -2
COC(=O)C1=CC(C(=O)OC)C2C3=C(C(=O)[C@@]2(C)NC(=O)c2ccccc2)C(c2ccccc2)C2C(=O)NC(=O)C2C3C1 (stereo partly drawn) | x | x | x | -2 | -6 | x
[N-]=[N+]=NC(CCN1CCC(NC(=O)OCc2ccccc2)CCC1=O)c1ccccc1 (stereo not drawn) | x | x | x | 2 | -12 | x
Clc1ccc(-c2ccc(SCc3ccccn3)nn2)cc1 | -4 | -80 | -3 | 14 | -2 | 0
CC(C)(C)c1nnc(N/N=C/c2cc(Br)ccc2O)n(N)c1=O | 85* | 39 | 19 | x | x | 0
